In the library only some 6.2% were active in any assay of this set; here they are far more common.
NTR1 agonist – agonists of human NTR1, primary screen, imaging, U2OS cells, beta-arrestin-GFP, high content; Neurotensin receptor type 1 (Homo sapiens), P30989; NTR1-U2OS beta-arrestin-GFP spot imaging, agonist mode; activation, % at 20 µM; 330,000 tested, 0.17% active; AID 493036, 2011;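 active = activation at or above 40% of the spot to cytoplasm intensity ratio, with at least 20 cells analyzed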
Target sequence (P30989 whole entry, looked up): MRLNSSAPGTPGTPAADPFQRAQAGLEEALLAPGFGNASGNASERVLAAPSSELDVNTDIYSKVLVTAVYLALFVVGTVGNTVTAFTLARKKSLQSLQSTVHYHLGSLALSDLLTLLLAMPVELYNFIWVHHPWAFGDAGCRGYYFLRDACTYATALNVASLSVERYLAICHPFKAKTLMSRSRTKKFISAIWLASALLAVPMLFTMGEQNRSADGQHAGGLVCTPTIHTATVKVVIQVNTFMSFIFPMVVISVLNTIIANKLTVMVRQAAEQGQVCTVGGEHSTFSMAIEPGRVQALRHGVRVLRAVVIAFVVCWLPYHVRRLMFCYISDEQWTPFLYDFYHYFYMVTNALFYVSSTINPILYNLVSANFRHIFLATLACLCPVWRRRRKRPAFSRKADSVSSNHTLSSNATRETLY
NR3A LBD binder – binders of NR3A ligand-binding domain, primary screen, biophysical, differential scanning fluorimetry, uHTS. Glutamate receptor ionotropic, NMDA 3A (GRIN3A) ligand-binding domain. NR3A LBD differential scanning fluorimetry, Tm shift; 0% = protein alone, 100% = glycine-bound protein. Tm shift relative to glycine control, % at 25 µM. 340,000 tested, 2.5% active;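 active = melting temperature shift of at least 10% of the positive control shift, at one fixed dose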
SUMO Mot1 rescue – yeast Mot1-301 growth rescue at high temperature, primary screen, SUMOylation pathway inhibitor project, S. cerevisiae, ATP luminescence, 38.5C | S. cerevisiae Mot1-301 growth rescue; percent above DMSO median, 100 means doubled | growth rescue, % at 18.8 µM | 320,000 tested, 1% active;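 active = every valid replicate shows activation above 250% relative to neutral control wells; inactive = the rest, any valid replicate at or below 250%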
AI-2 QS mod – Vibrio harveyi AI-2 quorum sensing modulators, primary screen, JMH597 strain, luminescence/OD600 ratio. Vibrio harveyi JMH597 AI-2 luminescence/OD600 ratio, 9 h; hits give low values; strain lacks LuxN and CqsS sensors; 0 = neutral-control median. activity change, % at 7.5 µM. 300,000 tested, 0.4% active; in the data active = activity change below about -75%, passing the limit was not always enough;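 note: luminescence divided by OD600 gain over 9 h not by final OD600 alone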
H9c2 protect – cardioprotection against H2O2-induced cell death, primary screen, uHTS, H9c2 cells, ATPLite luminescence | H9c2 cardiomyocytes, H2O2 injury protection, 2 h | protection from H2O2 cell death, % at 20 µM | 360,000 tested, 0.63% active;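 active = compounds giving at least 50% protection of heart cells from peroxide-induced death in the single-dose screen, raw or plate-pattern-corrected value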
AHR act – AHR activators, primary screen, cell-based, luminescence, luciferase reporter, human; Aryl hydrocarbon receptor (Homo sapiens), P35869; AHR-responsive luciferase reporter cells; activation, % at 5 µM; 320,000 tested, 2.5% active; AID 2796, 2010; in the data active = activation above about 47%
Each line names hits and unclear results; the compound was inactive in the other large screens.

CC(C)CN(C(=O)COC(=O)c1ccc2c(c1)OCCO2)c1c(N)n(Cc2ccccc2)c(=O)[nH]c1=O	none
O=S(=O)(NCc1ccccc1)c1ccc(Cl)cc1	none
CC(=O)Nc1ccc(Nc2ccc([N+](=O)[O-])cn2)cc1	NR3A LBD binder 11.3
O=C(COC(=O)Cc1c(Cl)cccc1Cl)Nc1ccc(OC(F)(F)F)cc1	AHR act 67.4
CC(C)(C)OC(=O)N1CCC(C(=O)N[C@@H](Cc2ccccc2)C(=O)O)(c2ccccc2)CC1	none
Cc1ccc(NS(=O)(=O)c2ccc(NC(=O)CN(c3cc([N+](=O)[O-])ccc3C)S(C)(=O)=O)cc2)c(C)c1	NR3A LBD binder 13
Cc1ccc(C(=O)ONC(=O)c2ccc(Cl)cc2)cc1[N+](=O)[O-]	AHR act 55.4
COc1cc(F)cc(-c2ccc3c(c2)c(-c2cccs2)c(-c2cc(OC)cc(OC)c2)n3C)c1	none (no result: AI-2 QS mod)
CC(C)(C)N(Cc1ccc2c(c1)OCO2)C(=O)/C=C\S(=O)c1ccccc1 (stereo not drawn)	none (no result: NTR1 agonist, SUMO Mot1 rescue, AI-2 QS mod, AHR act)
O=C(c1ccccc1)c1c[nH]c2ccccc12	none (no result: NTR1 agonist, AHR act)
O=C(Cc1cccs1)NCc1ccc2c(c1)OCO2	none
COC(=O)/C=C1\SC(=Nc2ccc(Cl)c(Cl)c2)NC1=O	none
Cc1ccc2nc(/C(C#N)=C/c3ccc(O)c(O)c3)[nH]c2c1	NR3A LBD binder 19, H9c2 protect 71, AHR act 62
COc1ccccc1N/N=C/c1c(CO)cnc(C)c1O	none
CCOc1ncccc1C(=O)NCC(c1ccco1)N1CCCCC1 (stereo not drawn)	none (no result: AI-2 QS mod)
COc1cccc(NC(=S)N(Cc2cccc(Br)c2)CC2CCC(C(=O)O)CC2)c1 (stereo not drawn)	NR3A LBD binder 17
C=CCn1c(SCC(=O)N2CCN(c3ccccc3)CC2)nc2c([nH]c3ccccc32)c1=O	AHR act 65.6
O=C(C1CCC(=O)N(C2CC2)C1)N1CCN(c2cccc(Cl)c2)CC1 (stereo not drawn)	none (no result: AHR act)
COc1cccc(/C=N/Nc2ncnc3scc(-c4ccccc4)c23)c1O	H9c2 protect 70
CCN(CC)c1ccc(/C=N/NC(=O)CNC(=O)C2COc3ccccc3O2)c(O)c1 (stereo not drawn)	H9c2 protect 65.9
O=C1/C(=C\c2cccc(O)c2O)SC(=S)N1Cc1ccccc1	NR3A LBD binder 38
CN(C)S(=O)(=O)c1ccc(C(=O)NCc2nnc(SCC(=O)NCc3ccco3)o2)cc1	none
CC(C)CNC(=O)C1(C)CCCN1C(=O)c1cccnc1Oc1ccccc1 (stereo not drawn)	none (no result: NTR1 agonist, NR3A LBD binder, SUMO Mot1 rescue, AI-2 QS mod, AHR act)
COc1ccc(-c2nn(-c3ccccc3)cc2/C=N/NS(=O)(=O)c2ccccc2)cc1	NR3A LBD binder 21, AHR act 50
CCOc1ccc(Nc2nc(N)c([N+](=O)[O-])c(NCc3ccccc3)n2)cc1	none
CCC(=O)c1ccc(N2CCN(C(=O)c3cc([N+](=O)[O-])ccc3N3CCN(C)CC3)CC2)c(F)c1	NR3A LBD binder 14
CCOc1ccc(NC(=O)c2cc3c(C)nc4ccccc4c3o2)cc1	H9c2 protect 61
Nc1nc(CSCCO)nc(Nc2ccc(F)cc2)n1	none
Cc1ccc(-c2nc(SCC(=O)NCC3CCCO3)c(-c3ccccc3)[nH]2)cc1 (stereo not drawn)	AHR act 69.8
CCCn1c(=O)c(C(=O)Nc2ccccc2)c(O)c2ccccc21	H9c2 protect 57
CC(C)(C)OC(=O)N1CCC(NC(=O)c2nc[nH]c2C(=O)NCC(=O)OCc2ccccc2)CC1	H9c2 protect 72.2
COc1cc(/C=C(\C#N)C(=O)c2ccc(O)c(O)c2)cc(I)c1O	H9c2 protect 62 (no result: AI-2 QS mod)
COc1cccc(/C=N/NC(=O)CSCC(=O)Nc2ccccc2)c1O	H9c2 protect 55.2
COc1ccc(OCC(=O)Nc2ccc(C(=O)Nc3ccccc3C(=O)O)cc2)cc1	none
C/C(=N\Nc1nc2ccccc2[nH]1)c1ccccn1	AI-2 QS mod -86.8 (no result: NR3A LBD binder)
COc1ccc(NC(=O)COC(=O)CCc2ccccc2)c(OC)c1	none
Cc1cc2nc(C(C)(C)C)c(Cc3ccccc3)n2c(C)c1Br	none (no result: NTR1 agonist, NR3A LBD binder, SUMO Mot1 rescue, AI-2 QS mod, AHR act)
COc1ccc(OC)c(N(CC(=O)Nc2cccnc2)S(=O)(=O)c2ccc(OC)c(OC)c2)c1	H9c2 protect 50.0
CCOc1cc(CNc2ccc3[nH]c(=O)[nH]c3c2)ccc1OCC(=O)NC(C)(C)C	H9c2 protect 57
COc1cc(C(=O)Nc2ccc3nc(N4CCOCC4)sc3c2)cc(OC)c1OC	none (no result: AI-2 QS mod)
CCNC(=S)N1CCN(c2nc(-c3cccc(OC)c3)cs2)CC1	NR3A LBD binder 19
Cc1ccc(-c2cc(-c3nnc(SCC(=O)NCC(C)C)n3N)c3ccccc3n2)cc1	none
C[C@H]1CN([C@@H](C)CO)C(=O)CCCn2cc(nn2)CO[C@@H]1CN(C)C(=O)Nc1ccc2c(c1)OCCO2	none (no result: NTR1 agonist, NR3A LBD binder, SUMO Mot1 rescue, AI-2 QS mod, AHR act)
CC(=O)Nc1cccc(C)c1	none (no result: AI-2 QS mod)
Cc1ccc(Cl)c(OCCN2CCc3ccccc3C2)c1	SUMO Mot1 rescue 323
Cc1ccccc1CNC(=O)c1csc([C@H]2C[C@H](O)[C@@H](CO)O2)n1	none (no result: NTR1 agonist, NR3A LBD binder, SUMO Mot1 rescue, AI-2 QS mod, AHR act)
CCc1c(C)nc2cc(-c3cccc(Br)c3)[nH]n2c1=O	AHR act 70
COc1ccc(C(=O)CC(=O)c2ccccc2O)cc1OC	NR3A LBD binder 15.2
c1cnc2c(OCc3cn4cccnc4n3)cccc2c1	AHR act 71 (no result: AI-2 QS mod)
CC(C(=O)Nc1ccccc1-c1ccccc1)N1CCN(C(=O)c2ccccc2)CC1 (stereo not drawn)	none
CC1CCN(Cc2nc3c(c(=O)n(C)c(=O)n3C)n2CCCc2ccccc2)CC1	H9c2 protect 56.0
OCCCNc1ncnc2c1ncn2[C@H]1CN(Cc2ccc3c(c2)OCO3)C[C@@H](CO)O1	none (no result: NTR1 agonist, NR3A LBD binder, SUMO Mot1 rescue, AI-2 QS mod, AHR act)
CC(=O)c1ccc(S(=O)(=O)NCC(=O)Nc2nc3ccccc3[nH]2)cc1	none (no result: AI-2 QS mod)
CCn1cc(C(=O)NCCc2ccc(Cl)cc2)c(=O)c2cc(S(=O)(=O)N(C)C)ccc21	NR3A LBD binder 21.8 (no result: SUMO Mot1 rescue, AHR act)
NS(=O)(=O)c1ccc(NC(=S)NC(=O)c2cccs2)cc1	none
C[C@H]1CN(S(=O)(=O)c2c(F)cccc2F)CCN1S(=O)(=O)c1ccc2c(c1)OCCO2	NR3A LBD binder 11 (no result: AI-2 QS mod)
COc1cc(NS(=O)(=O)c2ccc(NC(=O)/C=C/c3ccc([N+](=O)[O-])cc3)cc2)ncn1	none
CCOC(=O)c1c(C)n(C)c2ccc(OCC(N)=O)cc12	AHR act 70
COC(=O)N/N=C/c1cc(Cl)cc(Cl)c1OCc1ccc(F)cc1	AHR act 55
O=Cc1cc(N=Nc2ccc(S(=O)(=O)O)cc2)ccc1O	none
COC(CNS(=O)(=O)c1ccc(Cl)cc1)c1ccccc1 (stereo not drawn)	none
COc1cccc2sc(Nc3nc4ccc(NC(C)=O)cc4s3)nc12	NR3A LBD binder 31 (no result: NTR1 agonist)

Bioassay records: PubChem, several laboratories
